Source: the supplement of paper PMC10981050
Several values for one entry are separate records, joined by “and”; a condition that tells them apart may be missing. Equal values may be shown once. Where a name gives a salt, the structure may show the parent alone.

Experiments:
Experiment in all cases: cell viability relative to vehicle control; higher = less cytotoxic
Conditions in all cases: 10 µM
K562 = tested on: K562
Procedure, shortened: (§1)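 Mutant clones made by CRISPR editing and their isogenic wild-type counterparts, from four leukaemia lines, were exposed to a single 10 µM dose of each library compound for 48 h. The supernatant was then removed and CellTiter-Glo luminescence was read. Viability was reported as percent of the on-plate vehicle control.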

MARIMO = tested on: MARIMO
Procedure, shortened: as §1

MOLM14 = tested on: MOLM14
Procedure, shortened: as §1

OCI-AML2 = tested on: OCI-AML2
Procedure, shortened: as §1

Compound | cell viability (K562; SRSF2 genotype: SRSF2 P95H/wt) | cell viability (K562; SRSF2 genotype: SRSF2 wt/wt) [%] | cell viability (MARIMO; SRSF2 genotype: SRSF2 P95H/wt) [%] | cell viability (MARIMO; SRSF2 genotype: SRSF2 wt/wt) [%] | cell viability (MOLM14; SRSF2 genotype: SRSF2 P95H/wt) [%] | cell viability (MOLM14; SRSF2 genotype: SRSF2 wt/wt) [%] | cell viability (OCI-AML2; SRSF2 genotype: P95H/wt) [%] | cell viability (OCI-AML2; SRSF2 genotype: wt/wt) [%]
O=C(O)CCCNC(=O)c1cccnc1 [Pikamilone] | 109% and 105% | 119 | 97.1 | 105 | 99.9 | 106 | 114 | 118
Clc1ccc(C2(c3ccc(-c4cn[nH]c4)cc3)CCNCC2)cc1 | 44.6% and 48.5% | 34.5 | 40.3 | 45 | 24.2 | 12.5 | 21.6 | 27.4
Fc1ccc(CNc2ncnc3ccc(F)cc23)cc1 [Spautin-1] | 66.5% and 63.9% | 66.7 | 54.7 | 41.1 | 51.3 | 59.4 | 35.6 | 31.5
Nc1nc(=O)[nH]cc1F [Flucytosine (Ancobon)] | 102% and 98.9% | 102 | 103 | 105 | 95.9 | 102 | 105 | 109
OB1OCc2cc(F)ccc21 [Tavaborole (AN-2690)] | 88.2% and 85.6% | 84.3 | 85.4 | 87.8 | 82.8 | 85.1 | 87.8 | 82.8
Clc1ccc(C(Cn2ccnc2)OCc2ccsc2Cl)c(Cl)c1 (stereo not drawn) [Tioconazole] | 69.5% and 76.7% | 71.6 | 69.7 | 71.2 | 62.4 | 69.5 | 59.9 | 63.1
OC1CCC(Oc2cccc3cnc(Nc4ccc5nc[nH]c5c4)nc23)CC1 (stereo not drawn) | 40.6% and 46.8% | 32.7 | 11.5 | 4.14 | 1.38 | 0.57 | 1.67 | 16.3
C/C1=C\CC[C@]23O[C@H]2[C@@H](OC3=O)c2c(C)coc2C1 [Linderane] | 109% and 104% | 112 | 104 | 99.6 | 117 | 108 | 103 | 101
C[C@@H]1O[C@@H](OC[C@H]2O[C@@H](Oc3cc(O)c4c(c3)O[C@H](c3ccc(O)cc3)CC4=O)[C@H](O)[C@@H](O)[C@@H]2O)[C@H](O)[C@H](O)[C@H]1O [Narirutin] | 96.8% and 92.1% | 92.3 | 98.2 | 97.5 | 98.9 | 96.8 | 101 | 99.4
CN[C@@H](C)C(=O)N[C@H](C(=O)N1CCC[C@H]1c1nc(C(=O)c2ccc(F)cc2)cs1)C1CCCCC1 | 84.3% and 92.2% | 89.4 | 70.1 | 82.2 | 58.3 | 82.3 | 75.8 | 90.5
O=c1[nH]ccc2c(S(=O)(=O)N3CCCNCC3)cccc12 [Hydroxyfasudil (HA-1100)HCl] | 95.5% and 99.7% | 96.5 | 96.5 | 92.7 | 95.6 | 101 | 95.7 | 90.5
